Bioassay records (PubChem BioAssay)
Hits are enriched below; roughly 1.5% of the tested compounds scored in any of these assays.
MCL1-BIM inh: inhibitors of MCL1 binding to BIM-BH3, primary screen, biochemical, fluorescence polarization. GST-MCL1 / FITC-Bim-BH3 fluorescence polarization. AID 2057, 2009. 320,000 tested, 0.68% active. inhibition, % at 10.9 µM;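 active means inhibition above the mean inhibition of all tested compounds plus 3 SD, set per campaign, cut at about 40% in these data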;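 further: 0% = DMSO wells and 100% = unlabeled Bim-BH3 peptide control; higher means more loss of mP so more displacement of Bim peptide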
Target sequence (Q07820 whole entry, looked up): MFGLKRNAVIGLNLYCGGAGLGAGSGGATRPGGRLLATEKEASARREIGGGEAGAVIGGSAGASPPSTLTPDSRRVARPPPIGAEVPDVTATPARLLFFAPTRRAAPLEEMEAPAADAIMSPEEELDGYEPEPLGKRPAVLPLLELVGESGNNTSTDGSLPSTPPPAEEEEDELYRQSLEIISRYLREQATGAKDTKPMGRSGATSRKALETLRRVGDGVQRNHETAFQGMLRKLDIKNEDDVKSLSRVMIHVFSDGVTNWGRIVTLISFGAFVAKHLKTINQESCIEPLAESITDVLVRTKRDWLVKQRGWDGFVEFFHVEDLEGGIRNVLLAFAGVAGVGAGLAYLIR
E coli Lon inh: inhibitors of E. coli Lon protease, primary screen, biochemical, fluorescence polarization | purified E. coli Lon protease | inhibition, % at 7.94 µM | 360,000 tested, 0.42% active; in the data active means inhibition above about 13%, passing the limit was not always enough;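 further: 0% = enzyme with probe and DMSO and 100% = no enzyme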
EBV gp42 inh: Epstein-Barr virus gp42 inhibitors, primary screen, biochemical, uHTS, fluorescence polarization. inhibition, % (tested at 21.74 µM). 220,000 tested, 0.42% active. AID 1085, 2008. Fluorescence polarization binding assay, mP read-out; in the data active means inhibition above about 50%
GLD-1 TGE inh: GLD-1/TGE RNA complex disruptors, primary screen, biochemical, fluorescence polarization; inhibition, % at 5.96 µM; AID 2280, 2010; purified GLD-1 + fluorescein TGE RNA; 320,000 tested, 0.44% active; Female germline-specific tumor suppressor gld-1 (Caenorhabditis elegans), Q17339;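 active means percent inhibition above a per-plate cutoff, the plate mean of test compounds plus 3 SD, cut at about 30% in these data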;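 further: 0% = DMSO wells with GLD-1 and probe and 100% = wells lacking GLD-1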
MEX-5 binding: MEX-5 zinc finger RNA-binding disruptors – biochemical, C. elegans, fluorescence polarization, MLPCN library, primary screen; Zinc finger protein mex-5 (Caenorhabditis elegans), Q9XUB2; MEX-5/FITC-TCR2 RNA binding; active compounds read low; activity score (negative = inhibition of binding), % at 10 µM; 300,000 tested, 0.38% active;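 active means inhibition past about -25% in most replicates, and total fluorescence under double the plate's negative control median, limit read from the data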;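 further: 0% = DMSO and -100% = 5 µM competing unlabeled TCR2 RNA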
BCLXL inh: inhibitors of human Bcl-xL, primary screen, biochemical, fluorescence polarization, HTS; GST-Bcl-xL / FITC-Bim BH3 peptide fluorescence polarization; inhibition, % at 10.9 µM; 320,000 tested, 0.7% active; Bcl-2-like protein 1 (Homo sapiens), Q07817;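 active means inhibition above the mean of all tested compounds plus 3 SD, cutoff set per campaign, cut at about 30% in these data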;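 further: 0% = DMSO wells and 100% = unlabeled Bim-BH3 peptide competitor; inhibitors lower millipolarization by displacing the labeled peptide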
E coli Lon conf: E. coli Lon protease inhibitor retest, confirmation, biochemical, fluorescence polarization; inhibition, % at 7.94 µM; purified E. coli Lon; 1,400 tested, 31% active; shares compounds with E coli Lon inh; in the data active means inhibition above about 16%;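 further: 0% = enzyme with probe and DMSO and 100% = no enzyme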
* hit, by the source's call; / = no result shown.

SMILES	MCL1-BIM inh	E coli Lon inh	EBV gp42 inh	GLD-1 TGE inh	MEX-5 binding	BCLXL inh	E coli Lon conf
Oc1cc(Cl)c(Cl)c(Cl)c1Cl	/	48.9*	/	/	/	/	-12.4
CCC(=NCCC(c1ccccc1)c1ccccc1)c1c(O)[nH]c(=O)[nH]c1=O	-3.7	-1.7	-4.5	-0.3	0.3	-0.9	/
COc1ccc(OC)c(-n2c(O)c(C=NCc3ccc4c(c3)OCO4)c(=O)[nH]c2=O)c1	1.9	8.3	-31.3	1.7	-0.5	2.8	/
CCC(=NC(C)c1ccccc1)c1c(O)[nH]c(=O)[nH]c1=O (stereo unspecified)	1.7	21.3*	-11.1	0.3	-0.4	0.4	5.9
O=c1oc2ccccc2c(O)c1[C@H]1c2ccc(O)cc2Oc2c1c(=O)oc1ccccc21	4.8	18.3*	-22.0	2.5	-2.4	8.4	16.8*
COC12CCC3(CC1C(C)(O)C(C)(C)C)[C@H]1Cc4ccc(OC5OC(C(=O)O)[C@@H](O)C(O)[C@H]5O)c5c4[C@@]3(CCN1CC1CC1)C2O5 (stereo partly specified)	/	-8.3	/	-5.5	/	/	/
